Experimental data from the supplement of paper PMC8975748.
Structures can show the parent of a compound that is named as a salt. ± gives the standard deviation of the averaged measurements.

Key:
[1] = tested on: Saccharomyces cerevisiae BY4741 SeMeCo community; test: mean cell size (pixel area) (pixels); higher = larger cells; conditions: 10 µM; 24 h; SM minimal medium
Summary of the method: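 Harmony analysis of automated confocal images of paraformaldehyde-fixed yeast gave the mean cell pixel area per well. The yeast was a Saccharomyces cerevisiae BY4741 community carrying four plasmids, each with a fluorescent marker and each complementing one auxotrophy, incubated for 24 h in SM medium containing drug at a final 10 µM in 384-well plates. Results are averaged over 3 replicates. Same SeMeCo high-content imaging drug screen: Selleck FDA-approved drugs at 10 µM, 24 h in SM medium, 384-well plates, 3 replicates.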

[2] = tested on: Saccharomyces cerevisiae BY4741 SeMeCo community; test: z-score of prototroph abundance vs DMSO median; higher = larger share of this subpopulation than in DMSO controls; conditions: 10 µM; 24 h; SM minimal medium; subpopulation (auxotrophy): Prototroph
Summary of the method: (§1)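 Cells of a Saccharomyces cerevisiae BY4741 community, carrying four plasmids that each restored one auxotrophy and encoded a distinct fluorescent protein, were pre-grown overnight to OD600 1.0 and diluted to 0.3. A 70 µl volume was added to 384-well plates acoustically predosed with library drugs (10 µM final) and grown 24 h in minimal SM medium. After paraformaldehyde fixation, automated confocal microscopy was used, with single-auxotroph fluorescent strains for thresholds and autofluorescence correction. The abundance of each subpopulation was scored as a z-score against the vehicle-well median.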

[3] = tested on: Saccharomyces cerevisiae BY4741 SeMeCo community; test: z-score of subpopulation abundance vs DMSO median, subpopulation auxotrophic for L; higher = larger share of this subpopulation than in DMSO controls; conditions: 10 µM; 24 h; SM minimal medium; subpopulation (auxotrophy): L
Summary of the method: as §1

[4] = tested on: Saccharomyces cerevisiae BY4741 SeMeCo community; test: z-score of subpopulation abundance vs DMSO median, subpopulation auxotrophic for U; higher = larger share of this subpopulation than in DMSO controls; conditions: 10 µM; 24 h; SM minimal medium; subpopulation (auxotrophy): U
Summary of the method: as §1

[5] = tested on: Saccharomyces cerevisiae BY4741 SeMeCo community; test: z-score of subpopulation abundance vs DMSO median, subpopulation auxotrophic for LU; higher = larger share of this subpopulation than in DMSO controls; conditions: 10 µM; 24 h; SM minimal medium; subpopulation (auxotrophy): LU
Summary of the method: as §1

[6] = tested on: Saccharomyces cerevisiae BY4741 SeMeCo community; test: z-score of subpopulation abundance vs DMSO median, subpopulation auxotrophic for LM; higher = larger share of this subpopulation than in DMSO controls; conditions: 10 µM; 24 h; SM minimal medium; subpopulation (auxotrophy): LM
Summary of the method: as §1

[7] = tested on: Saccharomyces cerevisiae BY4741 SeMeCo community; test: z-score of subpopulation abundance vs DMSO median, subpopulation auxotrophic for HM; higher = larger share of this subpopulation than in DMSO controls; conditions: 10 µM; 24 h; SM minimal medium; subpopulation (auxotrophy): HM
Summary of the method: as §1

[8] = tested on: Saccharomyces cerevisiae BY4741 SeMeCo community; test: z-score of subpopulation abundance vs DMSO median, subpopulation auxotrophic for HU; higher = larger share of this subpopulation than in DMSO controls; conditions: 10 µM; 24 h; SM minimal medium; subpopulation (auxotrophy): HU
Summary of the method: as §1

[9] = tested on: Saccharomyces cerevisiae BY4741 SeMeCo community; test: z-score of subpopulation abundance vs DMSO median, subpopulation auxotrophic for HL; higher = larger share of this subpopulation than in DMSO controls; conditions: 10 µM; 24 h; SM minimal medium; subpopulation (auxotrophy): HL
Summary of the method: as §1

[10] = tested on: Saccharomyces cerevisiae BY4741 SeMeCo community; test: z-score of subpopulation abundance vs DMSO median, subpopulation auxotrophic for HLU; higher = larger share of this subpopulation than in DMSO controls; conditions: 10 µM; 24 h; SM minimal medium; subpopulation (auxotrophy): HLU
Summary of the method: as §1

[11] = tested on: Saccharomyces cerevisiae BY4741 SeMeCo community; test: z-score of subpopulation abundance vs DMSO median, subpopulation auxotrophic for HLM; higher = larger share of this subpopulation than in DMSO controls; conditions: 10 µM; 24 h; SM minimal medium; subpopulation (auxotrophy): HLM
Summary of the method: as §1

[12] = tested on: Saccharomyces cerevisiae BY4741 SeMeCo community; test: z-score of subpopulation abundance vs DMSO median, subpopulation auxotrophic for HUM; higher = larger share of this subpopulation than in DMSO controls; conditions: 10 µM; 24 h; SM minimal medium; subpopulation (auxotrophy): HUM
Summary of the method: as §1

[13] = tested on: Saccharomyces cerevisiae BY4741 SeMeCo community; test: z-score of subpopulation abundance vs DMSO median, subpopulation auxotrophic for LUM; higher = larger share of this subpopulation than in DMSO controls; conditions: 10 µM; 24 h; SM minimal medium; subpopulation (auxotrophy): LUM
Summary of the method: as §1

[14] = tested on: Saccharomyces cerevisiae BY4741 SeMeCo community; test: z-score of subpopulation abundance vs DMSO median, subpopulation auxotrophic for HLUM; higher = larger share of this subpopulation than in DMSO controls; conditions: 10 µM; 24 h; SM minimal medium; subpopulation (auxotrophy): HLUM
Summary of the method: as §1

[15] = tested on: Saccharomyces cerevisiae BY4741 SeMeCo community; test: z-score of subpopulation abundance vs DMSO median, subpopulation auxotrophic for H; higher = larger share of this subpopulation than in DMSO controls; conditions: 10 µM; 24 h; SM minimal medium; subpopulation (auxotrophy): H
Summary of the method: as §1

[16] = tested on: Saccharomyces cerevisiae BY4741 SeMeCo community; test: z-score of subpopulation abundance vs DMSO median, subpopulation auxotrophic for UM; higher = larger share of this subpopulation than in DMSO controls; conditions: 10 µM; 24 h; SM minimal medium; subpopulation (auxotrophy): UM
Summary of the method: as §1

Row | Structure (SMILES) | mean cell size [1] | z-score of prototroph abundance [2] | z-score of subpopulation abundance [3] | z-score of subpopulation abundance [4] | z-score of subpopulation abundance [5] | z-score of subpopulation abundance [6] | z-score of subpopulation abundance [7] | z-score of subpopulation abundance [8] | z-score of subpopulation abundance [9] | z-score of subpopulation abundance [10] | z-score of subpopulation abundance [11] | z-score of subpopulation abundance [12] | z-score of subpopulation abundance [13] | z-score of subpopulation abundance [14] | z-score of subpopulation abundance [15] | z-score of subpopulation abundance [16]
1 | c1cnc2cc3c(cc2n1)[C@@H]1CNC[C@H]3C1 [Varenicline Tartrate] | 12.1 ± 0.23 | 0.71 | -0.32 | -0.22 | -0.66 | 0.09 | -0.22 | -0.05 | 0.16 | -0.4 | 0.76 | -0.72 | -0.39 | 0.16 |  | 
2 | CCCc1nn(C)c2c(=O)[nH]c(-c3cc(S(=O)(=O)N4CCN(C)CC4)ccc3OCC)nc12 [Sildenafil] | 11.4 ± 0.3 | 1.69 | -1.03 |  | -0.5 | -0.52 | -0.93 | 0.7 | -1.43 | -0.35 | -1.11 | -0.61 | -0.21 | 0.26 | -2.48 | -0.73
3 | C[C@@H](c1nc(-c2ccc(C#N)cc2)cs1)[C@](O)(Cn1cncn1)c1cc(F)ccc1F [Isavuconazole] | 11.95 ± 0.079 | -10.4 | -0.71 | -1.5 | 0.81 | 1.61 | 8.09 | 8.91 | 9.84 | 6.83 | 15.5 | 10.4 | 7.48 | 13.5 | 15.6 | 
4 | CC[C@H]1OC(=O)C[C@@H](O)[C@H](C)[C@@H](O[C@@H]2O[C@H](C)[C@@H](O)[C@H](N(C)C)[C@H]2O)[C@@H](CCN2C[C@H](C)C[C@H](C)C2)C[C@@H](C)C(=O)/C=C/C(C)=C/[C@@H]1CO[C@@H]1O[C@H](C)[C@@H](O)[C@@H](OC)[C@H]1OC [Tilmicosin] | 12.4 ± 0.17 | -1.13 | 0.75 |  | 1.26 | 0.46 | 0.93 | 1.52 |  | 0.58 | 0.13 | 0.75 | 1.68 | 0.67 | 0.98 | 0.65
5 | CCC(C)(C)C(=O)O[C@H]1C[C@@H](C)C=C2C=C[C@H](C)[C@H](CC[C@@H]3C[C@@H](O)CC(=O)O3)[C@H]21 [Simvastatin] | 11.7 ± 0.28 | -1.66 | -0.13 | 0.43 | 1.71 | -0.1 | 2.47 |  |  | 3.09 | 3.79 | 1.9 | 1.33 | 2.55 | 0.79 | 
6 | O=C(O)C[C@H](O)C[C@H](O)/C=C/c1c(C2CC2)nc2ccccc2c1-c1ccc(F)cc1 [Pitavastatin Calcium] | 12 ± 0.2 | -2.8 | 0.86 | 0.68 | 1.45 | -0.2 | 4.05 | 2.66 | 1.83 | 1.38 | 2.39 | 3.37 | 1.38 |  | 1.86 | 1.84
7 | C[C@H]1COc2c(N3CCN(C)CC3)c(F)cc3c(=O)c(C(=O)O)cn1c23 [Levofloxacin hydrate] | 12.5 ± 0.29 | -1.38 | 1.32 | 0.27 | 1.73 |  | 0.64 | 0.77 | 0.74 | 0.84 | 0.07 | 0.55 | 1.66 | 0.84 | 0.26 | 0.61
8 | Clc1ccc(CCC(Cn2ccnc2)Sc2c(Cl)cccc2Cl)cc1 (stereo not drawn) [Butoconazole] | 12.08 ± 0.019 | -10 | 2.88 | -0.41 | -0.9 | -2.25 | 1.61 |  | 31.6 | 9.84 | 27.1 | 5.14 |  | 32.1 | 36.2 | 0.29
9 | O=[N+]([O-])c1ccc(O)c2ncccc12 [Nitroxoline] | 13.6 ± 0.5 | -16.6 | -0.84 | -2.48 | 12.2 | 4.84 | 27.9 | 16.3 | 22.6 | 24.8 | 65.9 | 19.7 |  |  | 9.75 | 
10 | CN1CCC(=C2c3ccccc3CCc3sccc32)CC1 [Pizotifen Malate] |  | 0.02 | 0.36 |  | 0.03 | -0.03 | -0.03 | -0.33 | 0.05 | 0.5 | 0.21 | -0.14 | -0.55 | 0.16 |  | 
11 | CCN1CCCC1CNC(=O)c1cc(S(=O)(=O)CC)c(N)cc1OC (stereo not drawn) [Amisulpride] |  | 0.14 | -0.08 | 0.31 | 0.33 | -0.1 | -1.17 | 0.3 | -0.73 | -0.63 | -0.87 | -0.03 | -0.21 | -0.8 |  | 0.04
12 | CC(C(=O)O)c1ccc2c(c1)[nH]c1ccc(Cl)cc12 (stereo not drawn) [Carprofen] | 13.82 ± 0.13 | 3.42 | -0.33 | -3.82 | -3.11 | -1.27 | -2.19 | -2.04 |  | -0.81 | 0.84 | -2.82 | -1.52 |  | 3.31 | -4.96
13 | O=C1CN(/N=C/c2ccc([N+](=O)[O-])o2)C(=O)N1 [Nitrofurantoin] | 12.47 ± 0.1 | 0.19 | -0.13 | -0.25 | -0.11 |  | -0.67 | -0.72 | 0.1 | -0.69 | -0.2 | -0.82 | -0.21 | -0.04 | -0.05 | 0.27
14 | CC1(C)S[C@@H]2[C@H](NC(=O)Cc3ccccc3)C(=O)N2[C@H]1C(=O)O.CCN(CC)CCOC(=O)c1ccc(N)cc1 [Penicillin G Procaine] |  | -1.56 | 0.99 | -0.07 | 0.41 | 1 | 0.69 | 0.54 | 2.5 | 0.81 | 0.43 | 0.86 | 1.6 | 1.65 | 1.75 | 0.64
